HSD17B inhib – blocks hydroxysteroid 17-beta dehydrogenase activity; Potency, µM (top dose mostly 57.1 µM), for the others: at the top dose activity change, negative = inhibition, most hits filed as inhibitors; Q99714; 7.6% of 75,000 active; recombinant HSD17B10, NADH fluorescence kinetic; AID 893;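 note: the protocol describes HADH2 (HSD17B10) and not the HSD17B4 of the title; potency is the fitted concentration of half-maximal effect; % is set by controls: 0 for no effect and ±100 for the full control effect; nearly all actives have a fitted effect of over 70% in size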
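20 nM HADH2, pH 9.0 Tris/Tween; cpd preinc 15 min RT; start w/ 1 mM NAD+ + 90 uM b-hydroxybutyryl-CoA; kinetic fluor ex360/em450 q30s x 4 min; delta last-first.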
A350 fluor – compound fluoresces in the Alexa 350 spectral region. Compound autofluorescence, 340/450 nm, Alexa 350 dye-equivalents; stronger effect = higher value. max dye-equivalent concentration, M. 11% of 59,000 active. AID 590; in the data active = max dye-equivalent concentration above about 10 nM; inconclusive = mostly about 1.1 nM to 9.6 nM
HADH2 inh – blocks human hydroxyacyl-CoA dehydrogenase type II; 3.4% of 73,000 active; Q99714; AID 886; Potency, µM (titrated, usually from 57.1 µM), for inactives: at the top dose activity change, negative = inhibition, usual class: inhibitors; recombinant HADH2, NADH fluorescence, beta-hydroxybutyryl-CoA; note: potency is the fitted concentration of half-maximal effect; % is set by controls: 0 for no effect and ±100 for the full control effect; nearly all actives have a fitted effect of over 60% in size
Target sequence (Q99714 whole entry, looked up, one chain of several): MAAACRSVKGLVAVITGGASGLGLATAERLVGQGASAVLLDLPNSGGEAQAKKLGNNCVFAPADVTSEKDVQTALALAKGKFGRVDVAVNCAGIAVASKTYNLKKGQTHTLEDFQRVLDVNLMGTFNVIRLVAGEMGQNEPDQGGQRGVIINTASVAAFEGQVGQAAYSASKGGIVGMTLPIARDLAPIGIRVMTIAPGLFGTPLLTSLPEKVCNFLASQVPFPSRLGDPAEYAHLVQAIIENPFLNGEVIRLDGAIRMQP
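20 nM HADH2 + cpd, 15 min RT; add 1 mM NAD+/90 uM beta-hydroxybutyryl-CoA; kinetic fluorescence 360/450 nm, 4 min. Tris-HCl pH 9.0, 0.01% Tween-20.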
CRE-bla Fsk – modulators of forskolin-stimulated CRE signaling in CHO cells; CHO CRE-bla reporter (cAMP response element driving beta-lactamase), forskolin EC10, beta-lactamase ratio; Potency, µM (doses to about 38.2 µM), for inactives: top-dose activity change, negative = inhibition, actives largely listed as activators; 2.5% of 71,000 active; AID 662; active = well fitted activation curve with a large enough effect in the signal ratio, with a control signal flat, not every such curve was filed as active; inconclusive = small, poorly fitted or top-dose-only effect, or effect the other way, or a change in a side signal; the % refers to the signal ratio; note: potency is the fitted concentration of half-maximal effect; % of control where 0% means no effect
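CRE-bla CHO reporter cells treated with compound titration plus EC10 NKH 477 (water-soluble forskolin), incubated 3 h at 37 °C; CCF4 loading 2 h at room temperature, 460/530 nm emission ratio read, AC50 values derived for positive or negative modulators.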
AID923 – qHTS Assay for Allosteric/Competitive Inhibitors of Caspase-1: Spectroscopic Profiling in AFC Spectral Region. Potency, µM (series often up to 57.5 µM), inactives show top-dose fluorescence increase, usual class: activators. AID 923, 2007. compound fluorescence, AFC spectral region (405/520 nm). 1.1% of 75,000 active; note: potency is the fitted concentration of half-maximal effect; 0% is about no effect
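Baseline compound fluorescence (AFC region, 405 nm ex/520 nm em) taken from the intercept of kinetic reads with 50 nM caspase-1 and 5 uM Ac-WEHD-AFC; normalized to an on-plate AFC standard curve; compounds titrated up to 57 uM.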
4-MU autofl – compound fluoresces in the 4-MU spectral region | 11% of 59,000 active | max dye-equivalent concentration, M | compound autofluorescence, 340/450 nm, 4-MU equivalents; stronger effect = higher value | AID 589; in the data active = max dye-equivalent concentration above about 10 nM; inconclusive = mostly about 1.1 nM to 9.6 nM
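Compounds in 100 mM Tris, pH 8.0, incubated 15 min at room temperature, then fluorescence read at 340 nm excitation/450 nm emission. Signal converted to 4-MU dye-equivalent concentration using an on-plate six-point 4-MU standard curve.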
Active calls of the source: *; [ ] = another dose, or the depositor's remark. In the library only some 14% were active in any assay of this set; here they are far more common. Unless noted, calls come from the whole dose curve; as a rule, active = well fitted curve in the direction sought with a large enough effect; inconclusive = small, poorly fitted or top-dose-only effect, or another doubt; inactive = no such curve, though single readings can be large; an effect the other way counts as inactive or inconclusive.

Results for COc1ccc2nc3oc(C(=O)NCc4cccs4)cc3cc2c1 ?
HSD17B inhib: 13µM*; A350 fluor: 2.6e-07M*; HADH2 inh: -18%; CRE-bla Fsk: inconclusive; AID923: 4%; 4-MU autofl: 2.8e-07M*

What do the screens show for `O=C(Cn1nnc(-c2ccccc2NC(=O)c2cccs2)n1)Nc1ccccc1`?
HSD17B inhib: 25µM*; A350 fluor: 1.1e-08M*; HADH2 inh: 28%; CRE-bla Fsk: inconclusive; AID923: 0%; 4-MU autofl: inconclusive

Results for Cc1nn2c(-n3ccnc3)c3c(nc2c1-c1ccccc1)CCC3 ?
HSD17B inhib: -4%; A350 fluor: inactive; HADH2 inh: 18%; CRE-bla Fsk: 15%; AID923: 2%; 4-MU autofl: inactive

Results for CCc1nc(NCc2ccccn2)c2oc3ccccc3c2n1 ?
HSD17B inhib: -12%; A350 fluor: inconclusive; HADH2 inh: 7%; CRE-bla Fsk: inconclusive; AID923: -3%; 4-MU autofl: inactive

Results for COCCNC(=O)[C@@]1(Cc2ccccc2)C=C[C@@H](C)N1C(=O)OC ?
HSD17B inhib: 11%; HADH2 inh: 7%; CRE-bla Fsk: -12%; AID923: 0%

Results for Cc1cnc(CNc2ncnc3ccc(-c4ccc(N(C)C)cc4)cc23)cn1 ?
HSD17B inhib: inconclusive; A350 fluor: inactive; HADH2 inh: inconclusive; CRE-bla Fsk: inconclusive; AID923: 0%; 4-MU autofl: inactive

How did COc1ccccc1-c1nnc(NC(=O)OCC(C)C)s1 do in these assays?
HSD17B inhib: 10µM*; A350 fluor: inactive; HADH2 inh: 52%; CRE-bla Fsk: 5%; AID923: -3%; 4-MU autofl: inactive

Results for N#CC(=C(/N)Sc1ccccc1N)/C(C#N)=C(/N)Sc1ccccc1N ?
HSD17B inhib: 32µM*; A350 fluor: inactive; HADH2 inh: inconclusive; CRE-bla Fsk: -7%; AID923: 2%; 4-MU autofl: inactive

How did Cn1cc(SCC(=O)NCC2CCCO2)c2ccccc21 (stereo unspecified) do in these assays?
HSD17B inhib: -11%; HADH2 inh: -26%; CRE-bla Fsk: 8%; AID923: 2%

What do the screens show for `CC1(C)[C@@H]2CC[C@]1(CC(=O)O)[C@H](Cl)C2`?
HSD17B inhib: 1%[11.4 µM]; A350 fluor: inactive; HADH2 inh: -6%[11.4 µM]; CRE-bla Fsk: -4%[7.6 µM]; AID923: -3%[11.5 µM]; 4-MU autofl: inactive

What do the screens show for `CCCn1c(-c2ccc(F)cc2)nc2c(NCCCN(CC)CC)nc(C)nc21`?
HSD17B inhib: 25µM*; HADH2 inh: 12%; CRE-bla Fsk: 5%; AID923: 0%

What do the screens show for `CCOC(=O)c1nnn(-c2nonc2N)c1-c1cccc2ccccc12`?
HSD17B inhib: 32µM*; A350 fluor: inactive; HADH2 inh: -7%; CRE-bla Fsk: 7%; AID923: -2%; 4-MU autofl: inactive

What do the screens show for `CCC1=C2CC[C@H]3C(=O)N(c4ccccc4)C(=O)[C@H]3[C@H]2[C@@]2(Cc3ccccc3)C(=NCc3ccccc3)OC(=O)N2C1=O`?
HSD17B inhib: 2%; AID923: 2%

Results for CC(=O)c1ccc(Nc2ncnc3c2oc2ccccc23)cc1 ?
HSD17B inhib: -6%; A350 fluor: 3.4e-08M*; HADH2 inh: -3%; CRE-bla Fsk: inconclusive; AID923: -1%; 4-MU autofl: 3.1e-08M*

Results for Cc1cc(C)n2nc(C(=O)NCc3ccco3)nc2n1 ?
HSD17B inhib: 8%; A350 fluor: inactive; HADH2 inh: -6%; CRE-bla Fsk: 1%; AID923: -1%; 4-MU autofl: inactive

How did N#CC1=C(N)C(C#N)(C#N)[C@H](c2ccncc2)[C@H]2CC3(CC=C12)OCCO3 do in these assays?
HSD17B inhib: 35%; A350 fluor: inconclusive; HADH2 inh: 9%; CRE-bla Fsk: -12%; AID923: 4%; 4-MU autofl: inconclusive

Assay outcomes deposited in PubChem BioAssay by National Center for Advancing Translational Sciences (NCATS).
